Results as given in PubChem BioAssay (Tox21).
Results filed as inconclusive are left out. Calls of active or inactive are those of the source. Unless noted, calls follow the shape of the dose curve; as a rule, active = well fitted curve in the direction sought with a large enough effect in the repeat runs; inconclusive = weak or mixed curves; inactive = no such curve, though single readings can be large; an effect the other way counts as inactive or inconclusive.

Assays:
[1] = qHTS assay to identify small molecule antagonists of the thyroid receptor (TR) signaling pathway - cell viability counter screen (AID 743064); also: nearly all actives have a fitted effect of over 50% in size
Procedure, shortened: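 Fluorescence from CellTiter-Fluor, added after 23.5 h exposure at 37 °C, reported viability of GH3.TRE-Luc cells co-treated with compound and 1 nM T3. Measured in the same wells as the luciferase TR readout.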

[2] = qHTS assay to identify small molecule antagonists of the thyroid receptor (TR) signaling pathway (AID 743065); also: series mostly up to about 70 µM; nearly all actives have a fitted effect of over 55% in size
Procedure, shortened: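 GH3.TRE-Luc rat pituitary cells carrying two TR response elements driving luciferase were plated for 4 h, given compound plus 1 nM T3 (final), and incubated 23.5 h at 37 C. ONE-Glo luminescence measured reporter inhibition; CellTiter-Fluor fluorescence tracked cytotoxicity.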

[3] = tested on: thyroid hormone receptor (rat, GH3 cells); experiment: qHTS assay to identify small molecule agonists of the thyroid receptor (TR) signaling pathway (AID 743066; calls by dose curve)
[4] = qHTS assay to identify small molecule antagonists of the estrogen receptor alpha (ER-alpha) signaling pathway - cell viability counter screen (AID 743074; calls by dose curve; also: nearly all actives have a fitted effect of over 45% in size)
[5] = qHTS assay to identify small molecule antagonists of the estrogen receptor alpha (ER-alpha) signaling pathway using the BG1 cell line - cell viability counter screen (AID 743081);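 also: compound given together with 17beta-estradiol as the ER stimulus; series mostly up to about 70 µM; nearly all actives have a fitted effect of over 45% in size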
Aromatase (Homo sapiens) = Aromatase (Homo sapiens) (UniProt P11511); experiment: qHTS assay to identify aromatase inhibitors (AID 743083); also: series mostly up to about 70 µM; nearly all actives have a fitted effect of over 55% in size
[6] = target: Estrogen receptor (Homo sapiens) (UniProt P03372); experiment: qHTS assay to identify small molecule antagonists of the estrogen receptor alpha (ER-alpha) signaling pathway (AID 743069; active = well fitted curve in the direction sought with a large enough effect in the signal ratio in the repeat runs, not every such curve was filed as active; the % refers to the signal ratio)
Procedure, shortened: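 Screening used a UAS-driven beta-lactamase reporter integrated into HEK293 cells expressing ER-alpha, stimulated with 17beta-estradiol alongside test compounds over 18 hr at 37C; signal came from LiveBLAzer B/G FRET fluorescence.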

[7] = target: Estrogen receptor (Homo sapiens) (UniProt P03372); experiment: qHTS assay to identify small molecule agonists of the estrogen receptor alpha (ER-alpha) signaling pathway (AID 743075; calls by dose curve)
[8] = target: Estrogen receptor (Homo sapiens) (UniProt P03372); experiment: qHTS assay to identify small molecule agonists of the estrogen receptor alpha (ER-alpha) signaling pathway using the BG1 cell line (AID 743079); also: nearly all actives have a fitted effect of over 20% in size; also: potency is read from the fitted curve at half-maximal effect
[9] = qHTS assay to identify small molecule antagonists of the estrogen receptor alpha (ER-alpha) signaling pathway using the BG1 cell line (AID 743080; calls by dose curve;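 also: BG1 cells stimulated with 17beta-estradiol alongside compound; series mostly up to about 70 µM; nearly all actives have a fitted effect of over 25% in size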)
Procedure, shortened: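 After 5 days in phenol-red-free 10% charcoal-stripped FBS medium, BG1-Luc-4E2 cells were seeded, left 24 h at 37 C, co-treated with compounds and 17beta-estradiol for 21.5 h, then assayed for viability and luciferase.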

Measured: Potency

Chain of Estrogen receptor (Homo sapiens) (P03372 whole entry, looked up): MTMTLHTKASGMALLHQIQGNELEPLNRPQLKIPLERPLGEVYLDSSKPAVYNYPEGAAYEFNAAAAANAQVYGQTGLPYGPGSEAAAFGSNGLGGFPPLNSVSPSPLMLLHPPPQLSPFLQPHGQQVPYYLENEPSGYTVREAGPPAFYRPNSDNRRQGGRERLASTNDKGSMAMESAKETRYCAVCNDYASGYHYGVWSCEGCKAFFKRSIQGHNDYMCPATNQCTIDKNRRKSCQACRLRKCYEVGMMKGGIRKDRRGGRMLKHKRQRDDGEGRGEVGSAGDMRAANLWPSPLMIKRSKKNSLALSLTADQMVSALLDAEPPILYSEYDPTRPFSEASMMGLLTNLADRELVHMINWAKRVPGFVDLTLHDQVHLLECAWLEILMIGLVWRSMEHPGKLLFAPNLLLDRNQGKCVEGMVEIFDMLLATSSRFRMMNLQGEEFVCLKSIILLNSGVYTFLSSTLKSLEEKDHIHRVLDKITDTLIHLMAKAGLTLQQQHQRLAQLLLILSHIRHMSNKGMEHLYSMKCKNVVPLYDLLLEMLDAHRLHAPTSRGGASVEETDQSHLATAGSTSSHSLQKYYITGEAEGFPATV
Chain of Aromatase (Homo sapiens) (P11511 whole entry, looked up): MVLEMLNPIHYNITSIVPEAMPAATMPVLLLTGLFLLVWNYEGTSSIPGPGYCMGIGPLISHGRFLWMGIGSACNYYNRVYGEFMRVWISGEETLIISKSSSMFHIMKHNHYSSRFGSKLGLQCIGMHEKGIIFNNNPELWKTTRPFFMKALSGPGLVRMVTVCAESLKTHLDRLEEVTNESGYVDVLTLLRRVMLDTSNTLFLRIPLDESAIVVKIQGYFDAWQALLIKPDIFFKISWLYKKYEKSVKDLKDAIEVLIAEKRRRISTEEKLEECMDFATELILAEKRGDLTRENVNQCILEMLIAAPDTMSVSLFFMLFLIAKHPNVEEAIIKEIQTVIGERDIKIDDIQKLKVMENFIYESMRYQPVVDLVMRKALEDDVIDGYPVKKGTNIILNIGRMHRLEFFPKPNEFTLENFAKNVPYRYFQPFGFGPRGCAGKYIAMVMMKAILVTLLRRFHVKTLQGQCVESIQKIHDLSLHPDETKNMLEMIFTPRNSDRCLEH

CCCCCC(=O)CC
inactive: [1] | [2] | [3] | [4] | [5] | Aromatase (Homo sapiens)

CC(C)(C)OC=O
inactive: [1] | [2] | [3] | [4] | [5] | Aromatase (Homo sapiens)

CC(C)c1cc(C(C)C)cc(C(C)C)c1
not listed: [2] | [3]
inactive: all other assays above

COc1ccc(Cl)cc1C
inactive: [1] | [3] | [4] | [5] | Aromatase (Homo sapiens)

CCOCCOCCOC(C)=O
inactive: [1] | [3] | [4] | [5] | Aromatase (Homo sapiens)

C[C@H]1COc2c(C3(N)CC3)c(F)cc3c(=O)c(C(=O)O)cn1c23
inactive: [1] | [4] | [5] | Aromatase (Homo sapiens)

C/C=C/C(=O)CCCC
not listed: [2]
inactive: all other assays above

CC(=O)SCC(CC(=O)c1ccc(C)cc1)C(=O)O (stereo not drawn)
not listed: [2]
inactive: all other assays above

O=C1Nc2ccccc2C1=O
inactive: [1] | [3] | [4] | [5] | Aromatase (Homo sapiens)

O=C(O)P(=O)(O)O
inactive: [1] | [3] | [4] | [5] | Aromatase (Homo sapiens)

CCCCCCCCCCCC(C)=O
active: [8] 17.2 µM
not listed: [2] | [3] | [7]
inactive: all other assays above

CC(C)(C)c1ccc(N)cc1
not listed: [2] | [8]
inactive: all other assays above

CC(C)(C)C(=O)CC(=O)C(C)(C)C
not listed: [2]
inactive: all other assays above

C=CC(=O)CC
inactive: [1] | [3] | [4] | [5] | Aromatase (Homo sapiens)

COCCCOc1cc(C[C@@H](C[C@H](N)[C@@H](O)C[C@H](C(=O)NCC(C)(C)C(N)=O)C(C)C)C(C)C)ccc1OC
not listed: [2] | [4]
inactive: all other assays above

CCCCN1C(=O)c2ccccc2C1=O
not listed: [2] | [3]
inactive: all other assays above

COc1cnc(NS(=O)(=O)c2ccc(N)cc2)nc1
not listed: [2]
inactive: all other assays above

O=CN1CCCCC1
not listed: [2] | [3]
inactive: all other assays above

C=CC(C)(CCC=C(C)C)OC(=O)C(C)C (stereo not drawn)
not listed: [2]
inactive: all other assays above
